Bioassay records deposited in PubChem BioAssay by several laboratories.
Autophagy mod – autophagy modulators in MEF cells, primary screen, imaging, high-content, MEF GFP-LC3; calls only at 10 µM (by protocol); MEF GFP-LC3 puncta imaging; test concentration mostly 10 µM; AID 463193, 2010; 0.98% of 190,000 active;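 active = percentage of spot-positive cells more than 3 SD above its plate mean, without a fluorescence outlier flag or 80% toxicity; inconclusive = no clear call, values can overlap the other calls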;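 note: spot-positive cell cutoff set from DMSO-treated cells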
Efa HMGR inh – inhibitors of E. faecalis class II HMGR, primary screen, biochemical, Enterococcus faecalis; HMG-CoA reductase (Enterococcus faecalis, mvaE); AID 1066, 2008; 0.41% of 190,000 active; purified E. faecalis HMGR, NADPH absorbance 340 nm kinetic; inhibition, % at 10 µM;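 active = inhibition above a set limit, the median over all tested compounds plus 3 SD, cut at about 9.5% in these data; inconclusive = no clear call, values can overlap the other calls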;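 note: enzyme runs in reverse so mevalonate oxidation gives rising NADPH absorbance; 0% = complete reaction with DMSO and 100% = background rate lacking mevalonate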
Insulin prom inh – inhibitors of insulin promoter-driven GFP, primary screen, imaging, TRM-6 cells (human fetal islet line), eGFP reporter, cell count; reporter expression induced with tamoxifen; inhibition, % at 2 µM; 0.9% of 130,000 active; AID 1273, 2008;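 active = inhibition above the mean plus 3 SD, with well images judged a real hit on visual review, cut at about 60% in these data, passing the limit was not always enough; inconclusive = inhibition over the cutoff but images rejected on review; inactive = inhibition not above the cutoff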
Ins promoter up – insulin promoter activators in MIN6 cells, imaging, high-content screening, mouse beta cells; MIN6 insulin promoter-GFP reporter; active compounds read high; z-score at 5 µM; 0.3% of 190,000 active;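 active = z-score above 3 at 5 µM with at least 500 cells counted in the well; inconclusive = wells under 500 cells, flagged as cytotoxic or low count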
* hit, by the source's call; i = inactive; ? = inconclusive; nt = no result given; + = active, no number. The list is not random: actives were taken first. Their share in the collection is about 1.9%.

SMILES | Autophagy mod | Efa HMGR inh | Insulin prom inh | Ins promoter up
COc1cc(CC(=O)OCC(=O)Nc2cc([N+](=O)[O-])ccc2Cl)cc(OC)c1OC | i | -6 | nt | 0.71
NNC(=S)Nc1ccc(S(=O)(=O)N2CCCCC2)cc1 | nt | nt | nt | 0.2
O=C(NCc1ccco1)C1CCCN(S(=O)(=O)c2ccc(Br)cc2)C1 (configuration not stated) | i | 11* | nt | 0.07
CCOC(=O)N1CCC(=NNC(=O)COc2ccc(OC)cc2)CC1 | i | 0 | nt | 0.22
NS(=O)(=O)c1ccc(CNC(=O)C2(c3ccc(Cl)cc3)CC2)cc1 | i | 0 | nt | 0.81
CC1=C(C(=O)N2CCOCC2)C(c2ccc(OC(F)F)cc2)NC(=S)N1c1ccccc1 (configuration not stated) | + | 2 | 37 | -0.42
CCC(C(=O)Nc1ccc(C)cc1)c1ccccc1 (configuration not stated) | i | -1 | -45 | 0.12
CC(C)CCOc1ccccc1C(N)=O | i | 9.7* | -7 | -0.26
COc1ccc(-n2c(C)c(C(C)=O)c(C(C)=O)c2C)cc1OC | i | -6 | 71* | -0.45
CCCCNC(=O)c1cn(-c2ccc(OCC)cc2)c(=O)c2cc(OC)c(OC)cc12 | i | -3 | 34 | -0.48
Cc1cc(C)nc(N2N=C(C(F)(F)F)CC2=O)n1 | nt | nt | nt | 0.37
Cc1c(N=C2N=C(NC(=O)c3cccs3)c3ccccc32)c(=O)n(-c2ccccc2)n1C | + | -4 | nt | nt
CCN(CC)c1nc2ccccc2nc1C(C#N)C(=O)NCCc1ccccc1 (configuration not stated) | + | -3 | -25 | -0.06
COC(=O)C1=C2SC(C)C(=O)N2C(N)=C(C#N)C1c1cc(OC)c(OC)c(OC)c1 (configuration not stated) | i | -4 | nt | 1.4
C=CCOc1ccc(C2NC(=S)NC3=C2CCc2ccccc23)cc1 (configuration not stated) | nt | nt | nt | -0.24
COc1ccc2[nH]c3c(c2c1)CCNC3C1CC=C(C)CC1 (configuration not stated) | + | 4 | nt | 0.05
O=C(Nc1cccnc1)c1ccc(-c2ccc(Cl)cc2)o1 | + | 0 | 6 | 0.06
O=C1CN(c2nc(-c3cccs3)nc3sc4c(c23)CCCC4)CCN1 | + | 0 | nt | -0.74
CCOC(=O)N1CCC(=NNS(=O)(=O)c2cccc([N+](=O)[O-])c2)CC1 | i | -6 | -27 | 1.5
COc1ccc(N2C(=O)CSC(c3ccccc3)C2=O)cc1 (configuration not stated) | i | -3 | 10 | nt
CCOC(=O)CSc1nc(C)c2cc(C)c(C)cc2n1 | i | 13* | nt | 0.05
Cc1ccccc1-n1cc(CNCc2c(C(=O)N(C)C)nc3ccc(Cl)cn23)cn1 | i | 13* | nt | 0.02
C=C1CCN([C@@H](C)C(=O)NCc2ccc(Cl)cc2)S(=O)(=O)c2ccccc21 | nt | nt | nt | 0.32
CC(C)c1ccc2[nH]c(O)c(N=NC(=S)NCCc3ccccc3)c2c1 | i | -2 | nt | -1.5
c1ccc(CSc2ccc(-c3cccs3)nn2)nc1 | i | 12* | -78 | -0.49
SMILES | Autophagy mod | Efa HMGR inh | Insulin prom inh | Ins promoter up
NS(=O)(=O)c1cccc(NC(=O)CSc2nc3ccccc3c(=O)n2CCCN2CCOCC2)c1 | + | 0 | 21 | 0.17
CCOCCCNC(=O)C(NC(=O)c1ccc(NC(C)=O)cc1)c1ccc(OC)cc1 (configuration not stated) | i | -4 | 31 | 0.19
CC(C(=O)Nc1ccc2c(c1)OCCO2)N(C)Cc1c(F)cccc1Cl (configuration not stated) | + | nt | nt | -0.29
O=C(COc1ncnc2ccccc12)NCC1CCCO1 (configuration not stated) | + | -6 | nt | 0.53
COc1cc(NC(=O)Cn2ncc(Cl)c(Cl)c2=O)c(C)cc1[N+](=O)[O-] | + | -4 | nt | ?
COc1ccc(S(=O)(=O)NCC2CCCN(C(=O)c3ccccc3)C2)cc1 (configuration not stated) | i | -5 | nt | -0.58
O=C(NC1CCCC1)C(c1ccc(Cl)cc1)N(Cc1ccc(F)cc1)C(=O)CCl (configuration not stated) | i | -6 | -26 | nt
CCOC(=O)c1ccc(Oc2c(C)oc3cc(OS(C)(=O)=O)ccc3c2=O)cc1 | i | 2 | 7 | nt
Cc1cccc2cc(C#N)c(SCC(=O)Nc3ccccc3N3CCOCC3)nc12 | i | 2 | -92 | 1.3
CNC(=S)NNC(=O)c1oc2nc(-c3ccccc3)cc(C)c2c1N | nt | nt | nt | 0.04
COc1ccccc1NC(=O)c1c(N=Cc2cccc([N+](=O)[O-])c2)cnn1C | nt | nt | nt | -1.6
O=C(CC(=O)NN=C1CCCCCC1)NCc1cccnc1 | i | 15* | -72 | -0.04
CCOc1ccccc1CNC(=O)CCCc1cn(C)c2ccccc12 | + | 0 | -15 | -0.99
CCOc1ccc(OCC(O)CNC2CCN(Cc3ccccc3)CC2)cc1 (configuration not stated) | i | 0 | nt | 0.35
Cc1ccccc1-n1ncc2c(SCC(=O)NCc3cccs3)ncnc21 | i | -5 | 42 | 3.6*
O=C(Cn1cnc2cc([N+](=O)[O-])ccc2c1=O)Nc1ccccc1-c1ccccc1 | nt | nt | nt | 1.2
OC(COc1ccc(CNCCc2ccc(C(F)(F)F)cc2)cc1)CN1CCCCC1 (configuration not stated) | + | -4 | nt | nt
Nc1nc(N2CCCCC2)c(C=O)c(N2CCCCC2)n1 | + | -2 | nt | -0.74
CCS(=O)(=O)n1nc(-c2ccco2)nc1N | i | 10* | -19 | nt
Cc1cccc(C(=O)NC(=S)Nc2ccc(N3CCOCC3)cc2)c1 | i | -1 | -8 | -0.39
Cc1nc(N/N=C/c2ccc(O)cc2)c2cnn(-c3ccccc3)c2n1 | i | -5 | 89* | -2
CCc1ccc(S(=O)(=O)Nc2cc(SCC(=O)O)c(O)c3ccccc23)cc1 | i | 10* | nt | -1.2
CCn1cc(C2=NC(c3ccccc3)CO2)c2ccccc21 (configuration not stated) | i | 2 | 25 | 0.1
C(=N\Nc1ncnc2ccccc12)/c1ccccc1 | + | 3 | 78* | -0.95
COc1cc2c3nnc(-c4ccc(F)cc4)c-3cn(Cc3cccc(F)c3)c2cc1OC | + | -3 | i | 0.53
SMILES | Autophagy mod | Efa HMGR inh | Insulin prom inh | Ins promoter up
O=C(Nc1ccc(O)cc1)c1cccc(Oc2ccc([N+](=O)[O-])cc2)c1 | i | -7 | -33 | 1.1
Cc1ccc(SCCN2CCN(CC(C)C)CCC2=O)cc1 | nt | nt | nt | -0.2
c1ccc(-n2cnnc2SCc2nc3ccccc3s2)cc1 | + | -4 | nt | -0.82
O=C(CCCn1c(=O)oc2ccccc21)N1CCc2ccccc2C1 | + | -5 | nt | 0.11
CC(=O)NNc1ncnc2c1cnn2-c1ccc(C)c(Cl)c1 | i | 12* | 4 | 0.27
O=C(Cn1cc(C(=O)C(F)(F)F)c2cc(Br)ccc21)N1CCOCC1 | i | -5 | nt | -0.13
CCc1cc[n+](-c2nc3ccccc3nc2[N-]S(=O)(=O)c2ccc(Br)s2)cc1 | + | 4 | 8 | 0.92
